# Measurements reported in the supplement of paper PMC8728848.
# About 410 targets per protein were measured; listed, in parts, are those with the strongest signals and a random draw of the rest.
# B1: pTFF2 (Sus scrofa), P01359 (protein)
# chain: KPAACRCSRQDPKNRVNCGFPGITSDQCFTSGCCFDSQVPGVPWCFKPLPAQESEECVMEVSARKNCGYPGISPEDCAARNCCFSDTIPEVPWCFFPMSVEACHY
# Tests used:
# Assay in all cases: glycan array binding signal (z-score within array); higher = stronger binding
# Conditions in all cases: glycan notation: IUPAC condensed, linker removed
# [1] = target: Fuc(a1-2)Gal(b1-3)GalNAc(b1-3)Gal(a1-4)Gal(b1-4)Glc
# Method in brief: (§1)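 Columns mapping to the same glycan were averaged after glycan names were converted to IUPAC-condensed notation. The data come from 3228 arrays in the Consortium for Functional Glycomics database, limited to those with an available protein sequence. Binding is reported as a within-array Z-score averaged across arrays of one protein sequence and across linkers.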
# [2] = target: Fuc(a1-2)Gal(b1-4)GlcNAc(b1-2)Man(a1-3)[Fuc(a1-2)Gal(b1-4)GlcNAc(b1-2)Man(a1-6)]Man(b1-4)GlcNAc(b1-4)GlcNAc
# Method in brief: as §1
# [3] = target: Fuc(a1-2)Gal(b1-4)GlcNAc(b1-3)Gal(b1-4)GlcNAc(b1-2)Man(a1-3)[Fuc(a1-2)Gal(b1-4)GlcNAc(b1-3)Gal(b1-4)GlcNAc(b1-2)Man(a1-6)]Man(b1-4)GlcNAc(b1-4)GlcNAc
# Method in brief: as §1
# [4] = target: Fuc(a1-2)Gal6S(b1-3)GlcNAc6S
# Method in brief: as §1
# [5] = target: Fuc(a1-2)[Gal(a1-3)]Gal
# Method in brief: as §1
# [6] = target: Fuc(a1-2)[Gal(a1-3)]Gal(b1-4)GlcNAc(b1-6)GalNAc
# Method in brief: as §1
# [7] = target: Fuc(a1-2)[GalNAc(a1-3)]Gal(b1-4)GlcNAc(b1-2)Man
# Method in brief: as §1
# [8] = target: Fuc(a1-2)[GalNAc(a1-3)]Gal(b1-4)GlcNAc(b1-3)Gal(b1-4)GlcNAc(b1-3)Gal(b1-4)GlcNAc
# Method in brief: as §1
# [9] = target: Fuc(a1-3)[Gal(b1-4)]GlcNAc(b1-2)Man(a1-3)[Fuc(a1-3)[Gal(b1-4)]GlcNAc(b1-2)Man(a1-6)]Man(b1-4)GlcNAc(b1-4)[Fuc(a1-6)]GlcNAc
# Method in brief: as §1
# [10] = target: Gal(a1-3)Gal
# Method in brief: as §1
# [11] = target: Gal(a1-3)Gal(b1-4)GlcNAc(b1-3)GalNAc
# Method in brief: as §1
# [12] = target: Gal(a1-4)Gal(b1-4)GlcNAc(b1-2)Man(a1-3)[Gal(a1-4)Gal(b1-4)GlcNAc(b1-2)Man(a1-6)]Man(b1-4)GlcNAc(b1-4)GlcNAc
# Method in brief: as §1
# [13] = target: Gal(b1-2)Gal
# Method in brief: as §1
# [14] = target: Gal(b1-3)GalNAc(b1-3)Gal
# Method in brief: as §1
# [15] = target: Gal(b1-3)GalNAc(b1-4)[Neu5Ac(a2-3)]Gal(b1-4)Glc
# Method in brief: as §1
# [16] = target: Gal(b1-4)GlcNAc(b1-2)Man
# Method in brief: as §1
# [17] = target: Gal(b1-4)GlcNAc(b1-2)[Gal(b1-4)GlcNAc(b1-4)]Man(a1-3)[Gal(b1-4)GlcNAc(b1-2)Man(a1-6)]Man(b1-4)GlcNAc(b1-4)GlcNAc
# Method in brief: as §1
# [18] = target: Gal(b1-4)GlcNAc(b1-3)Gal(b1-4)GlcNAc
# Method in brief: as §1
# [19] = target: Gal(b1-4)GlcNAc(b1-3)Gal(b1-4)GlcNAc(b1-3)Gal(b1-4)GlcNAc(b1-3)Gal(b1-4)GlcNAc(b1-3)Gal(b1-4)GlcNAc(b1-2)Man(a1-3)[Gal(b1-4)GlcNAc(b1-3)Gal(b1-4)GlcNAc(b1-3)Gal(b1-4)GlcNAc(b1-3)Gal(b1-4)GlcNAc(b1-3)Gal(b1-4)GlcNAc(b1-2)Man(a1-6)]Man(b1-4)GlcNAc(b1-4)GlcNAc
# Method in brief: as §1
# [20] = target: Gal(b1-4)GlcNAc(b1-3)Gal(b1-4)GlcNAc(b1-3)Gal(b1-4)GlcNAc(b1-3)Gal(b1-4)GlcNAc(b1-3)Gal(b1-4)GlcNAc(b1-2)Man(a1-3)[Gal(b1-4)GlcNAc(b1-3)Gal(b1-4)GlcNAc(b1-3)Gal(b1-4)GlcNAc(b1-3)Gal(b1-4)GlcNAc(b1-3)Gal(b1-4)GlcNAc(b1-2)Man(a1-6)]Man(b1-4)GlcNAc(b1-4)[Fuc(a1-6)]GlcNAc
# Method in brief: as §1
# [21] = target: Gal3S(b1-3)GalNAc
# Method in brief: as §1
# [22] = target: Gal6S(b1-4)GlcNAc6S
# Method in brief: as §1
# [23] = target: GalNAc(b1-3)Gal(a1-4)Gal(b1-4)GlcNAc
# Method in brief: as §1
# [24] = target: GalNAc(b1-3)GlcNAc
# Method in brief: as §1
# [25] = target: GalNAc(b1-4)Gal(b1-4)Glc
# Method in brief: as §1
# [26] = target: GalNAc(b1-4)GlcNAc(b1-3)GalNAc(b1-4)GlcNAc
# Method in brief: as §1
# [27] = target: GalNAc3S(b1-4)GlcNAc
# Method in brief: as §1
# [28] = target: GlcNAc(b1-2)Man(a1-3)[GlcNAc(b1-2)Man(a1-6)]Man(b1-4)GlcNAc(b1-4)[Fuc(a1-6)]GlcNAc
# Method in brief: as §1
# [29] = target: GlcNAc(b1-2)Man(a1-3)[GlcNAc(b1-4)][GlcNAc(b1-2)Man(a1-6)]Man(b1-4)GlcNAc(b1-4)GlcNAc
# Method in brief: as §1
# [30] = target: GlcNAc(b1-2)[GlcNAc(b1-6)]Man(a1-6)[GlcNAc(b1-4)][GlcNAc(b1-2)Man(a1-3)]Man(b1-4)GlcNAc(b1-4)GlcNAc
# Method in brief: as §1
binder,measurement,setting,value
B1,glycan array binding signal (z-score),[1],-0.047
same,glycan array binding signal (z-score),[2],0.121
same,glycan array binding signal (z-score),[3],0.716
same,glycan array binding signal (z-score),[4],-0.991
same,glycan array binding signal (z-score),[5],-0.204
same,glycan array binding signal (z-score),[6],-0.303
same,glycan array binding signal (z-score),[7],0.535
same,glycan array binding signal (z-score),[8],-0.048
same,glycan array binding signal (z-score),[9],-0.109
same,glycan array binding signal (z-score),[10],-0.276
same,glycan array binding signal (z-score),[11],0.196
same,glycan array binding signal (z-score),[12],2.45
same,glycan array binding signal (z-score),[13],-1.31
same,glycan array binding signal (z-score),[14],2.98
same,glycan array binding signal (z-score),[15],2.82
same,glycan array binding signal (z-score),[16],-2.22
same,glycan array binding signal (z-score),[17],-0.702
same,glycan array binding signal (z-score),[18],-0.47
same,glycan array binding signal (z-score),[19],2.48
same,glycan array binding signal (z-score),[20],2.62
same,glycan array binding signal (z-score),[21],0.185
same,glycan array binding signal (z-score),[22],0.285
same,glycan array binding signal (z-score),[23],-0.4
same,glycan array binding signal (z-score),[24],0.736
same,glycan array binding signal (z-score),[25],4.38
same,glycan array binding signal (z-score),[26],-0.11
same,glycan array binding signal (z-score),[27],2.64
same,glycan array binding signal (z-score),[28],-1.4
same,glycan array binding signal (z-score),[29],0.002
same,glycan array binding signal (z-score),[30],0.104
